# NOD2 RIPK2 PPI – inhibitors of human NOD2-RIPK2 interaction; O43353; CHO BLA complementation NOD2-RIPK2, CCF4 ratio; inhibition, % at 4.98 µM; hit rate 0.38% among 360,000; AID 624267; in the data active means inhibition above about 21%
# Granule exo inh – blocks lytic granule exocytosis. inhibition, % at 10 µM. TALL-104 LAMP-1 surface exposure, flow cytometry; cells stimulated with thapsigargin and PMA. AID 651702. hit rate 0.66% among 360,000;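 active means inhibition above about 55%, limit read from the data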
# TLR9-MyD88 inh – blocks human TLR9 binding to MyD88. CHO BLA complementation TLR9-MyD88, CCF4 FRET ratio. hit rate 0.21% among 340,000. Q9NR96+Q99836. inhibition, % at 4.98 µM. AID 504734;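 active means inhibition above the mean over all tested compounds plus 3 SD, cut at about 21% in these data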
# ABHD5 PLIN5 PPI – blocks binding of human ABHD5 to perilipin-5 | Q00G26+Q8WTS1 | AID 602281 | inhibition, % at 4 µM | Split G. princeps luciferase complementation, luminescence, 4 h | hit rate 0.78% among 360,000;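 active means inhibition above the mean inhibition across every tested compound plus 3 SD, cut at about 22% in these data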
# PRMT1 inh – inhibitors of human PRMT1. AID 652257. inhibition, % at 2.79 µM. Q99873. hit rate 1.3% among 370,000. recombinant PRMT1, activity-based probe fluorescence polarization;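 active means inhibition above about 21% made by adding two undisclosed values, limit read from the data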
# TLR4 MyD88 comp – inhibitors of human TLR4-MyD88 binding; O00206+Q99836; HeLa CL3-4 TLR4/MyD88 BLA complementation, FRET ratio; inhibition, % at 8.4 µM; hit rate 0.18% among 200,000; in the data active means inhibition above about 25%
# ABHD5 PLIN5 conf – ABHD5-PLIN5 interaction inhibition, confirmed | shares compounds with ABHD5 PLIN5 PPI | biochemical ABHD5-PLIN5 interaction, luminescence | inhibition, % at 4 µM | hit rate 67% among 2,200 | AID 651612; in the data active means inhibition above about 23%
# HNF4 split-luc – HNF4 split-luciferase signal hit, counter-screen. shares compounds with ABHD5 PLIN5 PPI. HNF4 dimerization, luminescence, biochemical. inhibition, % at 4 µM. hit rate 77% among 2,200;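 active means mean inhibition across replicate wells exceeding the computed hit threshold, cut at about 13% in these data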;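 further: light from luciferase halves that rejoin when HNF4 fusion proteins dimerize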
# NOD2 RIPK2 conf – confirmation of human NOD2-RIPK2 interaction inhibitors | CHO cells, NOD2-RIPK2 BLA complementation, CCF4 FRET | shares compounds with NOD2 RIPK2 PPI | AID 624370 | inhibition, % at 4.98 µM | hit rate 70% among 1,200;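 active means mean inhibition across replicates above a set limit taken from the earlier primary screen, cut at about 21% in these data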
# NOD2 BLA counter – counter-screen for NOD2-RIPK2 interaction inhibitors: BLA reporter; CHO BLA reporter, CCF4 FRET ratio, counterscreen; AID 624371; hit rate 57% among 1,200; shares compounds with NOD2 RIPK2 PPI; inhibition, % at 4.98 µM;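 active means mean inhibition above the low-control mean inhibition plus three low-control SD, cut at about 11% in these data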
# Exocytosis CP01 – blocks lytic granule exocytosis. shares compounds with Granule exo inh. TALL-104 cells, LAMP-1 externalization, flow cytometry; stimulated with PMA plus thapsigargin. inhibition, % at 10 µM. hit rate 11% among 1,500. AID 651954; in the data active means inhibition above about 60%
# Numbers stand for hits; i = inactive; nt = no result shown. Hits are enriched below; roughly 2.6% of the tested compounds scored in any of these assays.
SMILES,NOD2 RIPK2 PPI,Granule exo inh,TLR9-MyD88 inh,ABHD5 PLIN5 PPI,PRMT1 inh,TLR4 MyD88 comp,ABHD5 PLIN5 conf,HNF4 split-luc,NOD2 RIPK2 conf,NOD2 BLA counter,others
O=C(C(=Cc1ccc(F)cc1)C(=O)c1ccccc1)c1ccccc1,29.0,i,nt,93.7,i,nt,96.8,87.4,i,i,
O=C(/C=C/c1cccnc1)/C=C/c1cccnc1,22.8,i,i,94.9,i,nt,102.2,108.0,48.4,i,
O=C(NC(C(=O)N1CCCC1C(=O)NC1CCCC1)c1ccccc1)c1cccs1 (configuration not stated),nt,nt,nt,nt,i,nt,nt,nt,nt,nt,
Cc1ccc2c(c1)S/C(=C\c1cccc[n+]1C)N2CCO,i,i,i,i,i,nt,nt,nt,nt,nt,
C(=C\c1ccco1)/C1=NN(c2ccccc2)C(c2ccco2)C1 (configuration not stated),21.8,i,i,33.6,nt,i,26.6,17.5,31.6,60.1,
COc1ccc(-c2csc(/C(C#N)=C\c3ccc(OC)c([N+](=O)[O-])c3)n2)cc1,i,i,i,i,i,i,nt,nt,nt,nt,
O=C(NCc1cccnc1)/C(=C\c1ccc(-c2ccc(Cl)c(Cl)c2)o1)S(=O)(=O)c1ccccc1,40.7,100.7,i,76.6,i,i,100.8,96.6,41.8,i,
C=CC(=O)N1C/C(=C/c2ccc(Cl)cc2)C(=O)/C(=C\c2ccc(Cl)cc2)C1,45.1,86.5,i,94.3,i,nt,104.1,109.6,54.4,i,
Cc1c(Cl)sn(-c2ccc(Cl)cc2)c1=O,29.0,92.1,i,26.1,67.5,i,77.5,106.6,89.1,28.3,
Cn1cnc([N+](=O)[O-])c1S(=O)(=O)Oc1cccc2ccccc12,56.1,i,i,76.3,23.0,nt,76.0,105.9,54.8,i,
Cc1ccc(C(=O)N2CCC[C@@H]2C(=O)N2CCC[C@@H]2C(=O)NCc2ccccc2)cc1C,nt,nt,nt,nt,i,nt,nt,nt,nt,nt,
COc1ccc(CN2C(=O)C(CC(=O)NCCN3CCOCC3)CC(C(=O)N3CCOCC3)=C2C)cc1 (configuration not stated),i,i,i,i,i,nt,nt,nt,nt,nt,
CCOc1cc(/C=C\[N+](=O)[O-])ccc1OCC(=O)Nc1ccccc1C,88.8,i,i,55.3,nt,i,95.6,102.1,96.9,13.2,
COc1ccc(CNC(=O)c2nc(S(=O)(=O)Cc3ccccc3)ncc2Cl)cc1,61.7,i,i,41.0,i,nt,89.1,103.0,62.7,15.4,
CC1CCN(C(=O)c2ncn3c2C(=O)NC[C@H]3C)CC1,nt,nt,nt,nt,i,nt,nt,nt,nt,nt,
O=C(NCc1ccccc1)C(CCc1ccccc1)n1c(=O)c(-c2ccccc2)nc2ccccc21 (configuration not stated),28.9,i,nt,37.5,i,nt,41.1,27.7,i,i,
CN(CCC#N)C(=O)COC(=O)C1c2ccccc2Oc2ccccc21,i,i,i,i,i,nt,nt,nt,nt,nt,
Cc1ccc2nc(N(CCCN(C)C)C(=O)c3cc(-c4cccs4)nc4ccccc34)sc2c1,i,71.8,i,25.1,i,nt,i,i,nt,nt,Exocytosis CP01=i
O=C(NCc1ccccc1)c1nc(S(=O)(=O)Cc2ccccc2)ncc1Cl,52.6,i,i,51.1,22.9,nt,88.6,105.5,53.8,13.9,
CC1CCN(c2ccc3c(c2)S(=O)(=O)c2cccc(C(=O)NCc4cccc(F)c4)c2C3=O)CC1,i,i,i,i,i,nt,nt,nt,nt,nt,
CCOC(=O)c1cc([N+](=O)[O-])cc([N+](=O)[O-])c1Sc1ncnc2nc[nH]c12,39.3,i,i,37.6,i,nt,61.7,101.8,67.4,i,
CN(C)S(=O)(=O)c1ccc2[nH]cc(/C=C/c3nc4ccccc4c(=O)n3-c3ccccc3)c2c1,i,i,i,i,i,i,nt,nt,nt,nt,
CCCC(=O)N(C1CC(C)C(C#N)(C#N)C1(C#N)C#N)N(C)C (configuration not stated),57.3,i,i,35.7,21.8,nt,58.9,101.0,91.6,13.6,
C[C@H]1C(=O)[C@]23C[C@H]1CC[C@H]2[C@]1(C)[C@@H](O)CC[C@@](C)(C(=O)O)[C@H]1C[C@@H]3O,nt,nt,nt,nt,i,nt,nt,nt,nt,nt,
N#Cc1cccc(NC(=O)CSc2ccccc2)c1,i,i,i,i,i,i,nt,nt,nt,nt,
SMILES,NOD2 RIPK2 PPI,Granule exo inh,TLR9-MyD88 inh,ABHD5 PLIN5 PPI,PRMT1 inh,TLR4 MyD88 comp,ABHD5 PLIN5 conf,HNF4 split-luc,NOD2 RIPK2 conf,NOD2 BLA counter,others
C=CC(=O)N1C/C(=C/c2ccccc2)C(=O)/C(=C\c2ccccc2)C1,45.2,70.7,i,101.0,i,nt,103.2,107.3,43.5,i,
COC(=O)C1=C(C)N(Cc2ccccc2C(F)(F)F)C(=NCc2ccccc2)NC1CCc1ccccc1 (configuration not stated),nt,nt,nt,nt,i,nt,nt,nt,nt,nt,
C=C1C(=O)[C@]23C[C@H]1CCC2[C@]1(C)CCC[C@@](C)(C(=O)O)C1C[C@@H]3O (some centres not stated),22.2,i,nt,51.2,i,nt,46.3,102.1,32.7,i,
COc1ccccc1Cc1c(-c2ccco2)nc2c(C)cc(Br)cn12,24.6,i,nt,57.9,nt,nt,35.8,40.4,i,i,
COc1ccc2[nH]c(=O)c(CN(Cc3ccco3)Cc3nnnn3Cc3ccccc3)cc2c1,i,i,i,i,i,i,nt,nt,nt,nt,
CCN(CC(=O)NCc1cccs1)C(=O)CCOc1ccccc1C,i,i,i,i,i,nt,nt,nt,nt,nt,
Cc1cc(/C=C2\NC(=O)NC2=O)c(C)n1-c1ccc(N2CCOCC2)cc1,i,i,i,i,i,nt,nt,nt,nt,nt,
O=[N+]([O-])/C=C\c1ccc(N2CCCC2)c(F)c1,31.0,75.2,i,64.2,nt,i,98.4,100.0,77.1,22.5,
Cc1sc2nc(SCC(=O)Nc3ccc(S(N)(=O)=O)cc3)[nH]c(=O)c2c1C,i,i,i,i,i,nt,nt,nt,nt,nt,
CCn1c(SCC(=O)NC2CCCCC2)nnc1-c1cccnc1,i,i,i,i,i,nt,nt,nt,nt,nt,
COC(=O)CC1C(=O)NCCN1C(=O)c1ccccc1 (configuration not stated),i,i,i,i,i,i,nt,nt,nt,nt,
Cc1cc(N2CCOCC2)ccc1/C=C\[N+](=O)[O-],51.3,i,i,77.0,i,i,97.2,98.6,55.3,i,
COc1cc(CNCCCN2CCOCC2)cc(Br)c1OCc1ccc(Cl)cc1,i,57.8,i,35.4,i,i,i,i,nt,nt,Exocytosis CP01=i
COc1ccc2oc(=O)c(-c3nnc(NCc4ccco4)s3)cc2c1,21.2,i,i,59.7,i,i,i,43.2,49.0,49.4,
CC(C)(C=O)C1=CC(=O)c2ccccc2C1=O,22.5,90.6,i,33.6,52.3,i,80.6,103.1,85.9,i,
